Screens (PubChem)
Compounds with a hit are over-represented: about 21% of the library has one in this group of screens.
Pf growth 48h – P. falciparum growth inhibition at 48 hours (one generation) | P. falciparum luciferase growth in erythrocytes, 48 h | Potency, µM (series often up to 28.7 µM), without a hit: top-dose activity change, negative = inhibition, most hits filed as inhibitors | 5.9% of 310,000 active | AID 504832; also: potency is read from the fitted curve at half-maximal effect; % is scaled to controls: 0 for no effect and ±100 for the full control effect
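Here the parasites carry a stable luciferase gene and grow inside erythrocytes in Albumax-based RPMI medium with compound for one erythrocytic cycle. Activity is scored as loss of luminescent signal.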
Giardia FBPA inh – Giardia lamblia aldolase inhibition; Potency, µM (series often up to 59.6 µM), without a hit: top-dose activity, negative = inhibition, most hits filed as inhibitors; 0.71% of 290,000 active; A8B2U2; AID 2451; purified Giardia FBPA; also: potency is read from the fitted curve at half-maximal effect; % is scaled to controls: 0 for no effect and ±100 for the full control effect; nearly all actives have a fitted effect of over 55% in size
Target sequence (A8B2U2 whole entry, looked up): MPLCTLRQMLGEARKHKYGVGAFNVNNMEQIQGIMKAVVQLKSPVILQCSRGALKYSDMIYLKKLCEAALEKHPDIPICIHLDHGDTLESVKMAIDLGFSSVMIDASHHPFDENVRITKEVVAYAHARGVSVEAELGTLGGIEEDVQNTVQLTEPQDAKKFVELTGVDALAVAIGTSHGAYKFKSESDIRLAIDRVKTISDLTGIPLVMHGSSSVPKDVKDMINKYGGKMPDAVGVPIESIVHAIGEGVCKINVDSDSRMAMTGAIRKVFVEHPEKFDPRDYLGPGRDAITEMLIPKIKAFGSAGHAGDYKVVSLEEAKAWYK
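40 nM FBPA preincubated 10 min at RT with compound (up to 57.5 uM final), then substrate plus GAPDH/TPI/NAD/arsenate coupling and diaphorase/resazurin added. Fluorescence read after 20 min at RT, 525/598 nm.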
Shiga toxin inh – blocks Shiga toxin action in Vero cells; inhibition, % at 38.7 µM; 9.2% of 290,000 active; Vero cells, Shiga toxin protein synthesis inhibition reporter; in the data active = inhibition mostly above about 28%, no sharp cut-off; inactive = mostly below about 43%; also: 0% is about no effect
Pf growth 96h – inhibits malaria parasite growth, 96 h; P. falciparum luciferase reporter growth, 96 h; Potency, µM (highest dose often 28.7 µM), for the others: at the top dose activity change, negative = inhibition, hits mostly inhibitors; 6.9% of 320,000 active; AID 504834; also: potency is read from the fitted curve at half-maximal effect; % is scaled to controls: 0 for no effect and ±100 for the full control effect
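Parasite growth measured via integrated firefly luciferase reporter in P. falciparum. Infected erythrocytes at 2% hematocrit, 0.05% parasitemia final were treated 96 hours at 37 C under 5% CO2, and luminescence was read.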
CHX counter – affects cycloheximide protein synthesis inhibition readout, counter-screen; cell reporter, cycloheximide protein synthesis inhibition counterscreen; max response, %; 12% of 300,000 active; AID 2314; in the data active = max response mostly above about 13%, no sharp cut-off; inactive = mostly below about 14%; also: read at 38.3 µM for the half of the compounds with a filed dose; 0% is about no effect
NS1 inh – inhibitors of influenza NS1 protein function; Potency, µM (series often up to 46.1 µM), for inactives: at the top dose activity, positive = more growth; 0.4% of 270,000 active; calls by dose curve; also: potency is read from the fitted curve at half-maximal effect; actives are rising curves; nearly all actives have a fitted effect of over 50% in size
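OD600 was taken as the measure of yeast growth restored by compound in an NS1-expressing S. cerevisiae strain. Cells had been washed out of glucose medium and diluted 1:100 into galactose -URA medium, pH 6.0.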
Starred values were filed as active, the others as inactive; [ ] = dose if it differs, or a comment. Unless noted, calls follow the shape of the dose curve; as a rule, active = well fitted curve in the direction sought with a large enough effect; inconclusive = small, poorly fitted or top-dose-only effect, or another doubt; inactive = no such curve, though single readings can be large; an effect the other way counts as inactive or inconclusive.

O=C(Cn1cnc2ccccc2c1=O)NCc1ccc2c(c1)OCO2 was read as Pf growth 48h 2%, Giardia FBPA inh 2%, Shiga toxin inh -16, CHX counter -4 and NS1 inh 13%.
`COc1ccc(Cl)cc1C(=O)Nc1ccc2c(c1)OCCO2` gave Pf growth 48h 201%, Giardia FBPA inh -9%, Shiga toxin inh 36*, Pf growth 96h inconclusive, CHX counter 30* and NS1 inh -26%.
For C/C(=C\c1ccccc1)C(=O)Nc1ccc(Cl)cn1 the results were Pf growth 48h 81%, Giardia FBPA inh 8%, Shiga toxin inh 95*, Pf growth 96h 310%, CHX counter 39* and NS1 inh -28%.
`COc1ccc(NS(=O)(=O)c2ccc3oc(=O)ccc3c2)cc1` gave Pf growth 48h -6%, Giardia FBPA inh 0%, Shiga toxin inh 12, Pf growth 96h inconclusive, CHX counter -1 and NS1 inh 10%.
For Cc1c(O)ccc(NC(=O)/C=C/c2ccccc2)c1C the results were Pf growth 48h 13%, Giardia FBPA inh -2%, Shiga toxin inh 48*, Pf growth 96h inconclusive, CHX counter 12 and NS1 inh -2%.
For CCc1nc(SCC(=O)N2CC(=O)Nc3ccccc32)c2c(C)c(C)sc2n1 the results were Pf growth 48h inconclusive, Giardia FBPA inh 1%, Shiga toxin inh -6, Pf growth 96h -145%, CHX counter -4 and NS1 inh 15%.
Screening Cc1ccc(C(=O)CCC(=O)O)cc1 returned Giardia FBPA inh -1%, Shiga toxin inh -12, Pf growth 96h 17%, CHX counter -4 and NS1 inh 2%.
For O=C(c1cc(Cl)ccc1[N+](=O)[O-])N1CCc2ccccc2C1 the results were Pf growth 48h 15%, Giardia FBPA inh 7%, Shiga toxin inh -7, Pf growth 96h 33%, CHX counter -2 and NS1 inh 2%.
Screening CN(c1ccccc1C(=O)N1CCN(Cc2ccc3c(c2)OCO3)CC1)S(C)(=O)=O returned Pf growth 48h 11%, Giardia FBPA inh 0%, Shiga toxin inh -9, Pf growth 96h inconclusive and CHX counter -2.
Screening Cc1cccc(-c2noc(-c3ccccc3C(=O)NCc3ccco3)n2)c1 returned Pf growth 48h 36%, Giardia FBPA inh -8%, Shiga toxin inh 125, Pf growth 96h 34%, CHX counter 75* and NS1 inh 4%.
Cc1ccc2c(cnn2C(=O)CCCC(=O)NC(C)c2ccccc2)c1 (centres undefined) was read as Pf growth 48h 46%, Giardia FBPA inh 1%, Shiga toxin inh 10, Pf growth 96h inconclusive, CHX counter 10 and NS1 inh -69%.
For Cc1cc2ccccn2c1C(=O)c1ccccc1F the results were Pf growth 48h 11%, Giardia FBPA inh 0%, Shiga toxin inh 22, Pf growth 96h 34%, CHX counter 6 and NS1 inh -38%.
Screening CCCc1ccc(C(C)NC(=S)NC2CCCCC2)cc1 (centres undefined) returned Pf growth 48h 13µM*, Giardia FBPA inh 11%, Shiga toxin inh -3, Pf growth 96h 33%, CHX counter -3 and NS1 inh -101%.
CC1=C(C(=O)Nc2cccc([N+](=O)[O-])c2)C2(CCC(C)CC2)OC1=O (centres undefined) was read as Pf growth 48h inconclusive, Giardia FBPA inh -5%, Shiga toxin inh 23, Pf growth 96h 0.37µM* and CHX counter 3.
Screening O=C(NNC1=NCCC1)C1CC1 returned Pf growth 48h 4%, Giardia FBPA inh -4%, Shiga toxin inh -20, Pf growth 96h 14% and CHX counter -5.
For O=C(CSc1n[nH]c(=O)n1-c1cccnc1)N1CCOCC1 the results were Pf growth 48h 20%, Giardia FBPA inh 2%, Shiga toxin inh 4, Pf growth 96h 43%, CHX counter 20* and NS1 inh 4%.
`CCn1cc(CN2CCC(C(=O)Nc3ccc(Oc4cccnc4)cc3)CC2)cn1` gave Pf growth 48h 13µM*, Shiga toxin inh -19, Pf growth 96h 12%, CHX counter -2 and NS1 inh 21%.
For CCn1c(CNC(=O)c2ccccc2Cl)cc2ccccc21 the results were Pf growth 48h -23%, Giardia FBPA inh -1%, Shiga toxin inh 25, Pf growth 96h 7%, CHX counter 14 and NS1 inh -2%.
For NC(=O)C1CCN(c2nc3c(S(=O)(=O)c4ccccc4)nnn3c3ccccc23)CC1 the results were Pf growth 48h inconclusive, Shiga toxin inh 5, Pf growth 96h 33%, CHX counter -4 and NS1 inh 1%.
For CC(NS(=O)(=O)c1ccc2c(c1)CC(=O)N2C)c1ccccc1 (centres undefined) the results were Pf growth 48h -11%, Giardia FBPA inh -4%, Shiga toxin inh -8, Pf growth 96h inconclusive, CHX counter -12 and NS1 inh 17%.
`NC(N)=N/N=C/c1ccc(Br)cc1` gave Pf growth 48h 12µM*, Giardia FBPA inh -2%, Shiga toxin inh -5, Pf growth 96h 12% and CHX counter -3.
C/C=C/C(=O)OCC(=O)Nc1ccc(SC(F)F)cc1 was read as Pf growth 48h 13%, Giardia FBPA inh -1%, Shiga toxin inh 36, Pf growth 96h 12% and CHX counter 26*.
Screening Cc1ccc(C)c(C(C)NC(=S)NC2CCCCC2)c1 (centres undefined) returned Pf growth 48h 13µM*, Giardia FBPA inh -2%, Shiga toxin inh -4, Pf growth 96h 37%, CHX counter -2 and NS1 inh -74%.
Cc1cc([N+](=O)[O-])ccc1NC(=O)c1sc2ncn(CC(=O)N3CCOCC3)c(=O)c2c1C was read as Pf growth 48h inconclusive, Giardia FBPA inh 0%, Shiga toxin inh -3, Pf growth 96h 15µM*, CHX counter -1 and NS1 inh 0%.
`Cn1ncc([N+](=O)[O-])c1C(=O)NC1CCCCC1` gave Pf growth 48h 23%, Giardia FBPA inh 0%, Shiga toxin inh -7, Pf growth 96h 22%, CHX counter -3 and NS1 inh 0%.
Screening O=C(NC1CCCCC1)C1c2ccccc2C(=O)N1Cc1ccc2c(c1)OCO2 (centres undefined) returned Pf growth 48h inconclusive, Giardia FBPA inh 7%, Shiga toxin inh 10, Pf growth 96h 1% and CHX counter 7.
Screening CCN(CC)C(=O)C1CCC(CNS(=O)(=O)c2cccc3cccnc23)CC1 (centres undefined) returned Pf growth 48h -2%, Giardia FBPA inh 8%, Shiga toxin inh 18, Pf growth 96h 15µM*, CHX counter 7 and NS1 inh -10%.
`COc1ccc(/C=C/C(=O)c2ccccc2O)cc1` gave Pf growth 48h 210%, Giardia FBPA inh -4%[12.9 µM], Shiga toxin inh 106*, Pf growth 96h -28%, CHX counter 65* and NS1 inh -67%.
